Reference: PubChem BioAssay (EPA / NIEHS)
Inconclusive results are not listed. The source made the active and inactive calls. The calls were made as follows, unless noted: active = hit-call score of the fitted dose curve at least 0.9, where 1 is the maximum; inconclusive = response in the unintended direction; inactive = score below 0.9.

What was measured:
[1] = TOX21_p53_BLA_p2_viability: Viability Assessment in the Tox21 HCT-116 p53 Agonism Beta-lactamase Assay, Phase 2 (AID 2283591);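 also: compound exposure lasted 16 h at 37 °C; actives lower the ATP signal meaning cytotoxicity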
Outline: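 HCT116 p53-bla cells, 4000/well, dosed after 5 h plating (217-fold dilution of DMSO stocks) and incubated 16 h at 37C. Viability taken as cellular ATP by CellTiter-Glo luminescence after 30 min RT; signal loss marks cytotoxicity.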

[2] = TOX21_p53_BLA_p3_viability: Viability Assessment in the Tox21 HCT-116 p53 Agonism Beta-lactamase Assay, Phase 3 (AID 2283593);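 also: cells exposed to compound for 16 h before reading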
Outline: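 HCT116 cells, 4000/well, dosed 5 h after plating by pin transfer (217-fold dilution from DMSO stock) and incubated 16 h at 37C, 5% CO2. Viability read as ATP luminescence with CellTiter-Glo after 30 min at room temperature.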

[3] = target: Cellular tumor antigen p53 (Homo sapiens) (UniProt P04637); test: TOX21_p53_BLA_p3_ratio: Tox21 HCT-116 p53 Agonism Beta-lactamase Assay, Ratio, Phase 3 (AID 2283596)
Sequence of Cellular tumor antigen p53 (Homo sapiens) (P04637 whole entry, looked up): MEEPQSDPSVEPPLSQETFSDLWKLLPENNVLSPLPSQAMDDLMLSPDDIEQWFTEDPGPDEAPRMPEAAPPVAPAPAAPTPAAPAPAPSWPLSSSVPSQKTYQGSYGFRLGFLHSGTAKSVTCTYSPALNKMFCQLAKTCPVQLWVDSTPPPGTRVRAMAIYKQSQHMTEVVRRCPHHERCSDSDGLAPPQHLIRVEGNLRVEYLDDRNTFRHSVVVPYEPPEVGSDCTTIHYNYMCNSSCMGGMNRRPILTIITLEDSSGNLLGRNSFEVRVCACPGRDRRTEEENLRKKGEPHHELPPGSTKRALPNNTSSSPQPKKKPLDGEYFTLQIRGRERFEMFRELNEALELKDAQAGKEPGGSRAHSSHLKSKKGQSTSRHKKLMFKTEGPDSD
Outline: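 HCT116 p53-bla cells (4000/well) given compound in DMSO (217-fold dilution) after 5 h, incubated 16 h at 37C. CCF4-AM substrate 2 h at room temperature; 460/530 nm emission ratio, gain fitted against DMSO.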

[4] = TOX21_p53_BLA_p4_viability: Viability Assessment in the Tox21 HCT-116 p53 Agonism Beta-lactamase Assay, Phase 4 (AID 2283597);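 also: hits lower the luminescence signal meaning cytotoxicity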
Outline: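 We seeded HCT116 p53 reporter cells at 4000/well and waited 5 h. We then added compounds in DMSO at a 217-fold dilution and incubated for 16 h. Viability was read as CellTiter-Glo luminescence after 30 min at RT.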

[5] = TOX21_p53_BLA_p5_viability: Viability Assessment in the Tox21 HCT-116 p53 Agonism Beta-lactamase Assay, Phase 5 (AID 2283600)
Outline: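 Compounds, pinned from DMSO at 217-fold dilution, were left on the cells for 16 h. The viability endpoint was ATP content measured by CellTiter-Glo luminescence, where falling signal reflects cytotoxicity.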

[6] = target: Cellular tumor antigen p53 (Homo sapiens) (UniProt P04637); test: TOX21_p53_BLA_p4_ratio: Tox21 HCT-116 p53 Agonism Beta-lactamase Assay, Ratio, Phase 4 (AID 2283601)
Outline: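 HCT-116 p53 beta-lactamase reporter cells (4000/well) preincubated 5 h, then compound (217-fold dilution of DMSO stock) for 16 h at 37C. CCF4-AM substrate added 2 h at room temperature; 460/530 nm emission ratio fitted upward versus DMSO.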

[7] = target: Thyroid hormone receptor alpha (Rattus norvegicus) + Thyroid hormone receptor beta (Rattus norvegicus) (UniProt P18113+P63059); test: TOX21_TR_LUC_GH3_Agonist_Followup: Tox21 GH3 Thyroid Hormone Receptor Agonism Luciferase Follow-Up Assay (AID 2283939)
Sequence of Thyroid hormone receptor alpha (Rattus norvegicus) + Thyroid hormone receptor beta (Rattus norvegicus) (P63059 whole entry, looked up): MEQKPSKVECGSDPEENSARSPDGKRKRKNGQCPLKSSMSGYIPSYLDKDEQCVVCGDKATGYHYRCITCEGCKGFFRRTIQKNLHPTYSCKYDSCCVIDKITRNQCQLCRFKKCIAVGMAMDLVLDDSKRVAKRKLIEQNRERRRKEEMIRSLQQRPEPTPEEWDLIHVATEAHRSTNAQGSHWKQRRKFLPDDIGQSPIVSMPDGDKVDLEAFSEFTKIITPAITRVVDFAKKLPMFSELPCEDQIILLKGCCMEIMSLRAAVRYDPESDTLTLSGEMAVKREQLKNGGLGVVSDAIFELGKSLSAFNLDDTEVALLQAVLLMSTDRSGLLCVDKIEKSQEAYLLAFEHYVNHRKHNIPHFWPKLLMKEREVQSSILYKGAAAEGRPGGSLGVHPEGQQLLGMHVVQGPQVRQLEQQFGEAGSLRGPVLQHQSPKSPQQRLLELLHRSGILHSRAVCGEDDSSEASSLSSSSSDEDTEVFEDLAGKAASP
Sequence of Thyroid hormone receptor alpha (Rattus norvegicus) + Thyroid hormone receptor beta (Rattus norvegicus) (P18113 whole entry, looked up): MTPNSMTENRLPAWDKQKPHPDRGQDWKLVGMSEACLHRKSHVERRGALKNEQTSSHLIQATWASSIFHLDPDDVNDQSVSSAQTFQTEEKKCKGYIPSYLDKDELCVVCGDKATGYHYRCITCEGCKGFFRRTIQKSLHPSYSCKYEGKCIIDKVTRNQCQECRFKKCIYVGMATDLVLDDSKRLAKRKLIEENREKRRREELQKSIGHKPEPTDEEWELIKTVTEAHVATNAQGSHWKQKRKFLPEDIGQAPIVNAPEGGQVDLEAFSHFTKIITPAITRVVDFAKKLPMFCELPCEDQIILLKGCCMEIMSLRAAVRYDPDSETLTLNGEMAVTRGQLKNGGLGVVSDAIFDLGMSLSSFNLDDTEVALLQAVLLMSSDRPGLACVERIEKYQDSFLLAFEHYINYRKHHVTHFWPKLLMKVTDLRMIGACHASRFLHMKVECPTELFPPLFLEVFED
Outline: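 Rat GH3 cells (1,500/well) in serum-free assay medium, treated with 15-point series, 92 uM to 5 nM final, for 24 h at 37C. Luciferase via ONE-Glo luminescence; gain of signal fitted against DMSO, T3 positive control.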

THRA (gene 7067) = THRA (gene 7067) (UniProt P10827); test: TOX21_TRA_COA_Agonist_Followup_ratio: Tox21 Thyroid Hormone Receptor alpha Agonism through Coactivator Recruitment Follow-Up Assay, Ratio (AID 2283948; active = hit-call score of the fitted dose curve at least 0.9, where 1 is the maximum; inactive = score below 0.9)
Sequence of THRA (gene 7067) (P10827 whole entry, looked up, the tested form may be a part): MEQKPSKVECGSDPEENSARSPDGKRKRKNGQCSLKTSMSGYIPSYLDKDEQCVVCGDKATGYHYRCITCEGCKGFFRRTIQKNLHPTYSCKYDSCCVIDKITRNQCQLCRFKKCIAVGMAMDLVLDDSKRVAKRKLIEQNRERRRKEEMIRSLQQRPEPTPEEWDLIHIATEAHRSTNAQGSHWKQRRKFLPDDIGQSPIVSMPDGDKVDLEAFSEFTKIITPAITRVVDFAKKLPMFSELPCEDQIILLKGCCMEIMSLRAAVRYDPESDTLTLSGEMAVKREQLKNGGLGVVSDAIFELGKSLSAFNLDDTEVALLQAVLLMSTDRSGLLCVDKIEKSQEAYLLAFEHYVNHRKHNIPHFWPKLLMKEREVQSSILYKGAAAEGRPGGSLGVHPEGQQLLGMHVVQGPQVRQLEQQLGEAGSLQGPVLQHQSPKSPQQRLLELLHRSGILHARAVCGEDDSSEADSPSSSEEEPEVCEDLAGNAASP
Outline: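 GST-TRa LBD 2.5 nM + 0.10% BSA + cpd; add fluorescein-SRC-2 200 nM, Tb-anti-GST 2 nM. TR-FRET ex 340, em 520/495 ratio. Norm: DMSO 0%, T3 100%; gain-of-signal fit.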

THRB (gene 7068) [8] = target: THRB (gene 7068) (UniProt P10828); test: TOX21_TRB_BLA_Agonist_Followup_ratio: Tox21 Thyroid Hormone Receptor beta Agonism Beta-lactamase (BLA) Follow-Up Assay, Ratio (AID 2283954)
Sequence of THRB (gene 7068) (P10828 whole entry, looked up, the tested form may be a part): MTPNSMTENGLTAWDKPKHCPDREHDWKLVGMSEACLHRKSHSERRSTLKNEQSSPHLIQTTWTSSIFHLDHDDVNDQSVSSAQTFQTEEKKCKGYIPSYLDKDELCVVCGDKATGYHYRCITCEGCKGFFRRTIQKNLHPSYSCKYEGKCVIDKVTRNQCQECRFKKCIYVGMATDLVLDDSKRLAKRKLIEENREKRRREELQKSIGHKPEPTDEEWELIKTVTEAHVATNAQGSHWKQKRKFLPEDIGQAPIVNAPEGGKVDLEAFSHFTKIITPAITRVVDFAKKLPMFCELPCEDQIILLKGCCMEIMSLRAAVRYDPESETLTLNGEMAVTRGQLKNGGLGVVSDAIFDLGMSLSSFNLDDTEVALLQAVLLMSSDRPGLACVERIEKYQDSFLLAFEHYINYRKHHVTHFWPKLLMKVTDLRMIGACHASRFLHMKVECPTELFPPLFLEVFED
Outline: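 Human TRβ LBD–GAL4 DBD fusion in GeneBLAzer UAS-bla HEK293T cells; 11 concentrations in triplicate, 18 h at 37°C/5% CO2, T3 as agonist control. CCF4-AM substrate 2 h at room temperature; 460:530 nm ratio fitted for gain of signal versus DMSO.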

[9] = TOX21_TRB_BLA_Agonist_Followup_viability: Viability Assessment in the Tox21 Thyroid Hormone Receptor beta Agonism Beta-lactamase (BLA) Follow-Up Assay (AID 2283956)
Outline: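 TRb-bla HEK293T cells (GAL4-DBD/human TRb LBD) in 2% charcoal-stripped FBS medium were exposed 18 h at 37C to 11 concentrations in triplicate. CellTiter-Glo ATP luminescence was read after 30 min at room temperature, with bidirectional fitting against DMSO.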

THRB (gene 7068) [10] = target: THRB (gene 7068) (UniProt P10828); test: TOX21_TRB_COA_Agonist_Followup_ratio: Tox21 Thyroid Hormone Receptor beta Agonism through Coactivator Recruitment Follow-Up Assay, Ratio (AID 2283963; active = hit-call score of the fitted dose curve at least 0.9, where 1 is the maximum; inactive = score below 0.9)
Outline: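 GST-TRb LBD 5.0 nM + 0.10% BSA + cpd; add fluorescein-SRC-2 200 nM / Tb anti-GST Ab 2 nM; TR-FRET ex 340, em 520:495; norm DMSO 0%, T3 100%.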

[11] = target: Retinoic acid receptor RXR-alpha (Homo sapiens) (UniProt P19793); test: TOX21_TR_RXR_BLA_Agonist_Followup_ratio: Tox21 Thyroid Hormone Receptor beta Retinoid X Receptor alpha (RXRa) Agonism Beta-lactamase (BLA) Follow-Up Assay, Ratio (AID 2283968)
Sequence of Retinoic acid receptor RXR-alpha (Homo sapiens) (P19793 whole entry, looked up, the tested form may be a part): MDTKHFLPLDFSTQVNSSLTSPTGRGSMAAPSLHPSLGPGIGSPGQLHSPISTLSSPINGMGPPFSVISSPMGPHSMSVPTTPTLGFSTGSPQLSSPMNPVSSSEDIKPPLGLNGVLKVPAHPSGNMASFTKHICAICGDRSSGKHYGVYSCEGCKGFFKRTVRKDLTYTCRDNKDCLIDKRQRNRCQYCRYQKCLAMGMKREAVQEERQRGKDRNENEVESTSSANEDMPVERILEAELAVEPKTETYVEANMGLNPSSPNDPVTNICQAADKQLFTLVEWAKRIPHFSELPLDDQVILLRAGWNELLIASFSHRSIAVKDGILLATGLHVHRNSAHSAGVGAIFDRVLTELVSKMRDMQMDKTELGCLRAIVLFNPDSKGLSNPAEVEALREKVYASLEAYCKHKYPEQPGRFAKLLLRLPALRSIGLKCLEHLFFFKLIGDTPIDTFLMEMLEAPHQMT
Outline: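 This follow-up tests whether responses seen in the TR GH3 luciferase agonist screen are specific, using a GAL4-driven beta-lactamase reporter for RXRa in HEK293T cells. Compound exposure lasts 16 h; signal is the cleaved/uncleaved substrate ratio.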

[12] = TOX21_TR_RXR_BLA_Agonist_Followup_viability: Viability Assessment in the Tox21 Thyroid Hormone Receptor beta Retinoid X Receptor alpha (RXRa) Agonism Beta-lactamase (BLA) Follow-Up Assay (AID 2283970)
Outline: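 In qHTS format, RXRa-bla HEK293T cells (2,500/well) received compound for 16h. ATP content was then measured with CellTiter-Glo, and responses were fitted bidirectionally relative to DMSO controls.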

[13] = target: Cellular tumor antigen p53 (Homo sapiens) (UniProt P04637); test: TOX21_p53_BLA_p5_ratio: Tox21 HCT-116 p53 Agonism Beta-lactamase Assay, Ratio, Phase 5 (AID 2283599)
Outline: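 HCT-116 p53-bla cells (4000/well) plated 5 h, dosed with compound (217-fold DMSO dilution) for 16 h at 37 C; CCF4-AM substrate 2 h at room temperature. Activity is the 460/530 nm emission ratio (405 nm excitation), fitted in gain-of-signal direction versus DMSO.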

[14] = target: Cellular tumor antigen p53 (Homo sapiens) (UniProt P04637); test: TOX21_p53_BLA_p2_ratio: Tox21 HCT-116 p53 Agonism Beta-lactamase Assay, Ratio, Phase 2 (AID 2283592)
Outline: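 In this cell-based reporter format, HCT116 cells were dosed with chemicals delivered from DMSO by 217-fold dilution and incubated 16 h at 37C. Emission at 460 and 530 nm after 2 h CCF4-AM loading provided the ratio, fitted upward versus DMSO.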

[15] = ACEA_ER_AUC_viability: ACEA Biosciences xCELLigence Real-Time Cell Analysis on Estrogen Receptor Agonism for Viability (AID 2283782);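 also: continuous compound exposure with impedance area under curve over 80 h; hit means loss of impedance signal meaning reduced cell growth or viability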
Outline: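 T47D cells preconditioned in phenol red-free RPMI with charcoal-stripped FBS, then dosed with 8-point 1:4 series from 100 uM (up to 0.5% DMSO). Impedance monitored up to ~80 h; area-under-curve loss versus DMSO taken as viability.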

[16] = CCTE_Harrill_HTTr_Apoptosis_MCF7: CCTE's 6-hour Apoptosis Assessment for the High-Throughput Transcriptomics (HTTr) Platform, in MCF-7 cells cultured in DMEM + 10% fetal bovine serum, Harrill Lab (AID 2284011; active = hit-call score of the fitted dose curve at least 0.9, where 1 is the maximum; inactive = score below 0.9)
Outline: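 Read-out: CellEvent Caspase 3/7 Green signal by high content imaging, gain-of-signal indicating apoptosis. MCF-7 cells, DMEM + 10% FBS, eight-point dilution series, 6 h exposure. Curves fitted bidirectionally relative to DMSO negative control.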

Measured: AC50

O=[N+]([O-])c1ccc(CBr)cc1
active: [3] 94.3 µM
inactive: [1] | [2] | [4]

COc1ccc(OC)c([C@@H](O)[C@H](C)N)c1
active: [7] 14.9 µM
not listed: [4] | [13] | [14] | [15] | [16]
inactive: all other assays above

CC1(C)C(/C=C(\Cl)C(F)(F)F)C1C(=O)OC(C#N)c1cccc(Oc2ccccc2)c1 (configuration not stated)
inactive: [1] | [2] | [3] | [4] | [6]

CC(C)C(Nc1ccc(C(F)(F)F)cc1Cl)C(=O)OC(C#N)c1cccc(Oc2ccccc2)c1 (configuration not stated)
inactive: [1] | [2] | [13] | [6]
active: [3] 87.3 µM

CCOS(C)(=O)=O
inactive: [1] | [2] | [3] | [4] | [13] | [6]

C=CC1CC=CCC1 (configuration not stated)
inactive: [1] | [2] | [3] | [13]

C[C@@H]1[C@@H]2Cc3ccc(O)cc3[C@@]1(C)CCN2CC1CC1
inactive: [1] | [14] | [6]

CCCCCCCCCCCCCCCCCC(=O)O
inactive: [1] | [2] | [4]

CC(Cl)C(=O)O (configuration not stated)
inactive: [1] | [2] | [3] | [4] | [5]

O=[N+]([O-])[O-].[Tl+]
inactive: [1] | [2] | [4]

N#CCc1ccccc1
inactive: [1] | [2] | [3] | [4] | [13] | [5] | [6]

CCCN(CC1CC1)c1c([N+](=O)[O-])cc(C(F)(F)F)cc1[N+](=O)[O-]
inactive: [1] | [2] | [3] | [4] | [13] | [5] | [16]
active: [15] 25.4 µM

N#C/C(N)=C(/N)C#N
inactive: [1] | [2] | [3] | [5] | [6]

CC(C)c1ccc(NC(=O)N(C)C)cc1
inactive: [1] | [2] | [3] | [4] | [13] | [5] | [6]

O=C1CCCCC1Cl (configuration not stated)
inactive: [1] | [2] | [3] | [4]

CC[C@H](N)c1ccccc1
inactive: [1] | [2] | [3] | [4] | [13]

COC(C)(C)CCCC(C)C/C=C/C(C)=C/C(=O)OC(C)C (configuration not stated)
inactive: [1] | [2] | [3] | [4] | [13] | [5] | [6]

C=C1CC[C@@]2(O)[C@H]3Cc4ccc(O)c5c4[C@@]2(CCN3CC2CC2)[C@H]1O5
inactive: [1] | [2] | [3] | [6]
